Measurements as given in PubChem BioAssay (Tox21).
Activity calls are given as the source filed them. Where a call stands in place of a potency, no number is given. The call rests on the fitted dose curve; in most records, active means well fitted curve in the direction sought with a large enough effect in the repeat runs; inconclusive means weak or mixed curves; inactive means flat fitted curve, though single readings scatter.

Test: qHTS assay to test for compound auto fluorescence at 535 nm (green) in HepG2 cells (AID 720675)
Settings: green autofluorescence 485/535 nm, 1 h; series mostly up to 91.3 µM

SMILES	Potency
CNCCC(Oc1ccc(C(F)(F)F)cc1)c1ccccc1 (stereo unspecified)	inactive
O	inactive
CC(C)(C)NC(=O)[C@@H]1CN(Cc2cccnc2)CCN1C[C@@H](O)C[C@@H](Cc1ccccc1)C(=O)N[C@H]1c2ccccc2C[C@H]1O	inactive
CCn1c2ccccc2c2cc(N)ccc21	inactive
Cc1c(O)cccc1C(=O)N[C@@H](CSc1ccccc1)[C@H](O)CN1C[C@H]2CCCC[C@H]2C[C@H]1C(=O)NC(C)(C)C	inactive
Nc1ccc2cc3ccccc3cc2c1	inactive
NC(=Nc1ccccc1)Nc1ccccc1	inactive
CC(=O)Nc1ccc(C(=O)CCl)cc1	inactive
BrC1CCC(Br)C(Br)CCC(Br)C(Br)CCC1Br (stereo unspecified)	inactive
COc1ccc(Cc2cnc(N)nc2N)cc1OC	inactive
CCCCC(CC)COC(=O)CC(C(=O)OCC(CC)CCCC)S(=O)(=O)O (stereo unspecified)	inactive
CC[C@]1(O)C[C@@H]2CN(CCc3c([nH]c4ccccc34)[C@@](C(=O)OC)(c3cc4c(cc3OC)N(C)[C@H]3[C@@](O)(C(=O)OC)[C@H](OC(C)=O)[C@]5(CC)C=CCN6CC[C@]43[C@@H]65)C2)C1	inactive
CCCOC(=O)c1cc(O)c(O)c(O)c1	inactive
CCCN[C@H]1CCc2nc(N)sc2C1	inactive
CCOc1ccc2c(c1)C(C)=CC(C)(C)N2	inactive
CCCCCCC(O)CCCCCCCCCCC(=O)O (stereo unspecified)	inactive
